# Bioassay records deposited in PubChem BioAssay by The Scripps Research Institute Molecular Screening Center.
# The entries come from a sample that favours hits as a whole.
# TbREL1 primary: TbREL1 RNA ligase inhibitors, primary screen, biochemical, FRET fluorescence; 89,000 tested, 0.49% active; inhibition, % at 9.66 µM; TbREL1 RNA ligation; RNA-editing ligase 1, mitochondrial (Trypanosoma brucei brucei), P86926;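 active = inhibition above the mean inhibition across all screened compounds plus 3 SD, cut at about 11% in these data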;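 note: 0% = plate median of test wells and 100% = NSC42067 control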
# Target sequence (P86926 whole entry, looked up): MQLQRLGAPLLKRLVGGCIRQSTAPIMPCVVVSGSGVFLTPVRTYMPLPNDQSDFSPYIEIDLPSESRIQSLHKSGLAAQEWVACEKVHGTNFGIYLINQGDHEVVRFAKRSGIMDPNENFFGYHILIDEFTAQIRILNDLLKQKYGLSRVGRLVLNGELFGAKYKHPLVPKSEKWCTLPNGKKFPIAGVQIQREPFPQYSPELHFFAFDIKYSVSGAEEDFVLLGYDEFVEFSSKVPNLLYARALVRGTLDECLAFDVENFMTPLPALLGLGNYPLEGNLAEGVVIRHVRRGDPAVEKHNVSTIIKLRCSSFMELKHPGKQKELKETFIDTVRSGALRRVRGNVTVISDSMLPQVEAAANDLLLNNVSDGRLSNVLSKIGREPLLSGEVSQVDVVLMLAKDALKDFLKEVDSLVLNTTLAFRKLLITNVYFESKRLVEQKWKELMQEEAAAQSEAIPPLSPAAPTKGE
# TbREL1 confirm: TbREL1 RNA ligase inhibitors, confirmation, biochemical, FRET fluorescence, triplicate | inhibition, % at 9.66 µM | 390 tested, 37% active | TbREL1 RNA ligation | shares compounds with TbREL1 primary;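 active = mean inhibition across replicates above a set limit taken from the earlier primary screen, cut at about 11% in these data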;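 note: 0% = REL1 with substrate and DMSO and 100% = REL1 plus control inhibitor NSC42067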
# Starred values were filed as active, the others as inactive.
SMILES,TbREL1 primary,others
C=CS(=O)(=O)N(Cc1ccc(C)cc1)[C@@H](CO)C(=O)OC,3,
O=C(O)c1ccc(CN2C(=O)CSC2=S)cc1,7,
CCCNC(=O)C/C(C)=N/NC(=O)C(=O)Nc1ccccn1,2,
O=C(O)CCC(=O)Nc1cccc2cccnc12,11*,TbREL1 confirm=5
O=C(/C=C(\Nc1ccc(Cl)c(C(F)(F)F)c1)c1ccccc1)c1ccccc1,6,
O=C(c1ccccc1-c1nc(-c2ccccc2)no1)N1CCOCC1,-1,
CCn1c(=Nc2ccc(N3CCOCC3)cc2)ccc2ccccc21,-1,
COc1cc(/C=N/NC(=O)c2cc(-c3ccco3)nc3ccccc23)cc(OC)c1O,-3,
COCCN(C(=O)COC(=O)C1=COCCO1)c1c(N)n(Cc2ccccc2)c(=O)[nH]c1=O,1,
COc1ccc(C[C@H]2CN3C(=NC[C@@H]3Cc3ccccc3)N2CCNC(=O)CCC2CCCCC2)cc1,21*,TbREL1 confirm=18*
Cc1nn(C(=O)Cn2cc([N+](=O)[O-])cn2)c(C)c1Cl,11*,TbREL1 confirm=4
CCCC[C@H]1C2CC(OC(=O)Nc3ccc(C)cc3)C(C2)[C@H]2CCCCN21 (stereo partly drawn),-1,
Cc1cccc(C)c1NC(=O)[C@H]1CC(=O)O[C@@H]1c1ccccc1,0,
COC(=O)c1cccc(-c2ccc(/C=N/N3C(=O)C4C5C=CC(C6CC56)C4C3=O)o2)c1 (stereo not drawn),-2,
COc1ccc(CCNC(=O)Cn2nc(-c3ccccc3)ccc2=O)cc1,1,
CCOC(=O)[C@]12CCCC3=C1N(CCC3)C(=O)[C@@H](CC(=O)NCCCOC)C2,4,
O=C(OCc1cn(Cc2ccccc2F)nn1)N1CCOCC1,6,
COC(=O)[C@]12C[C@H](CC(=O)NCc3ccc(OC)c(OC)c3)C(=O)N(Cc3ccc(Cl)cc3Cl)C1=C[C@H](C(C)C)O[C@@H]2C1CC1,-2,
O=c1c(-c2cccc([N+](=O)[O-])c2)[n+]([O-])c2ccccc2n1O,12*,TbREL1 confirm=4
Cc1ccc(NC(=O)c2cccc(NC(=O)/C=C/c3ccco3)c2)cc1C,-2,
NS(=O)(=O)c1ccc(NC(=O)c2cccc(N3C(=O)c4ccccc4C3=O)c2)cc1,12*,TbREL1 confirm=23*
COc1cccc(N(C)C(=O)[C@@H](C2CC2)[C@@H](O)c2ccc(C(C)=O)cc2)c1,1,
C#CCNC(=O)C[C@H]1C[C@@]2(C(=O)OC)C(=C[C@H](C(C)(C)C)O[C@@H]2C)N(Cc2ccc(Cl)cc2Cl)C1=O,8,
CCN(CC)CCn1c(=N)n(CC(O)COc2ccccc2)c2ccccc21 (stereo not drawn),3,
Nc1ccc(C(=O)O)cc1[N+](=O)[O-],0,
SMILES,TbREL1 primary,others
COC(=O)C1=C(C)N(Cc2ccccc2)C(=S)N[C@H]1c1cccc(C(F)(F)F)c1,-6,
O=C(c1ccccc1-c1nc(-c2ccc(F)cc2)no1)N1CCCC1,-1,
O=C(NC1CCCCN(Cc2ccc(Cl)cc2)C1=O)c1ccc(COc2ccccc2)cc1 (stereo not drawn),12*,TbREL1 confirm=-2
O=C(OCC#CCSc1nnc(-c2cccc3ccccc23)o1)c1cc(F)c(F)c(F)c1,0,
CCN(C(=O)C1CCCN1S(=O)(=O)c1cccnc1)c1ccccc1 (stereo not drawn),0,
O=C(COC(=O)Cc1ccc(Br)cc1)NC1CC1,-1,
COc1ccc(Br)cc1CNc1ccc(O)cc1,24*,
O=C(c1cc(-c2ccc(F)cc2)no1)N1CCN(Cc2ccc3c(c2)OCO3)CC1,-3,
O=C(C1CCCN(S(=O)(=O)c2cc(Cl)ccc2Cl)C1)N1CCCCCC1 (stereo not drawn),-1,
CC(=O)c1cc(-c2ccc(-c3cc(C(=O)O)c4ccccc4n3)cc2)c(=O)n2c1CCC2,2,
Cc1ccccc1C(=O)N[C@@H](Cc1cccnc1)C(=O)N1CCC[C@H]1C(=O)NCCc1ccccc1Cl,-1,
Cc1cccc(C)c1NC(=O)[C@@H]1CC(=O)O[C@@H]1c1ccccc1,5,
COC(=O)C1=C(C)N(Cc2ccccc2)C(=NCc2ccc3c(c2)OCO3)N[C@H]1c1ccccc1,9,
O=C(O)c1ccccc1-c1noc(-c2ccccc2F)n1,13*,TbREL1 confirm=4
COc1cc2c(cc1OC)[C@@]1(c3ccccc3)CCCC[C@H]1[C@@H]2NC(=O)C(F)(F)F,0,
COc1cc(NC(=O)c2ccccc2)c(C)cc1NC(=O)CSc1nnc(-c2cnccn2)n1-c1ccc(C)cc1,-2,
COc1cc([N+](=O)[O-])cc(/C=N/NC(=O)Cn2nc(C)cc2C)c1O,17*,TbREL1 confirm=4
CCCN(CC1CC1)C(=O)CSc1nnc(-c2ccncc2)n1-c1ccc(OC)cc1,-4,
CC(C)(C)c1ccc(C(=O)Nc2cc(Cl)c(Cl)cc2C(=O)O)cc1,-2,
COc1ccc(CN(C)CC(O)COC(c2ccc(OC)cc2)c2ccc(OC)cc2)cc1 (stereo not drawn),13*,TbREL1 confirm=8
O=C(Nc1ccccc1)N1CCN(c2ccc(F)cc2)CC1,2,
Cc1cccc(-c2nnc(SCC(=O)Nc3ccc(OCc4ccccc4)cc3)n2Cc2ccco2)c1,-2,
C=CCN=C1NC(c2ccccc2C(F)(F)F)C(C(=O)OC)=C(C)N1Cc1cccc(C(F)(F)F)c1 (stereo not drawn),15*,TbREL1 confirm=18*
O=C(CN1CCN(c2ccc(O)cc2)CC1)Nc1ccc2c(c1)OCCO2,-2,
Cc1nc2c(C)[n+](CC(=O)c3ccccc3)ccc2n1C,2,
SMILES,TbREL1 primary,others
CCC[C@H]1[C@@H](OC(=O)NCc2ccccc2)CC[C@@]23CCCN2C(=O)CCC[C@@H]13,-3,
S=C(NCc1ccccc1)NCc1ccco1,-1,
N#Cc1cccc(OCCCN2CCC(C(O)(c3ccccc3)c3ccccc3)CC2)c1,15*,TbREL1 confirm=7
COc1cc(/C=N/O)ccc1OCc1ccc(C(=O)O)cc1,1,
Cc1ccc(CNc2cnccn2)cc1,0,
COC(=O)c1cc(-c2cnc(OC)nc2OC)c(=O)n2c1CCC2,1,
CN(Cc1ccccc1F)C(=O)Cn1c(-c2cncs2)nc2ccccc21,-2,
CC(=O)c1ccc2c(c1)OCCOCCOCCO2,2,
C[C@@H]1CN=C2N(CCNC(=O)CCC3CCCCC3)[C@H](Cc3ccc(O)cc3)CN21,5,
CC(COc1ccc(C#N)cc1)CN1CCC(C(O)(c2ccccc2)c2ccccc2)CC1 (stereo not drawn),6,
CCn1c(SCC(=O)NN=Cc2cc(OC)ccc2OC)nnc1-c1ccc(OC)cc1,-2,
O=C(NCCc1c[nH]c2ccccc12)OCc1cn(Cc2ccccc2Cl)nn1,-4,
Fc1ccc(F)c(Cn2ccc3ccc(-c4ccc5ccn(Cc6cc(F)ccc6F)c5c4)cc32)c1,7,
Cc1ccccc1C(=O)N[C@H](C(=O)N1CCC[C@H]1C(=O)NCCc1ccccc1Cl)C(C)C,-3,
c1ccc(CCNCCCOc2cccc3ccccc23)cc1,12*,TbREL1 confirm=10
COC(=O)C1=C(C)N(Cc2cccc(C(F)(F)F)c2)C(=NCc2ccc(OC)cc2)NC1c1ccccc1C(F)(F)F (stereo not drawn),12*,TbREL1 confirm=23*
CN(c1cccnc1)c1ccc(NC(=O)Cc2c[nH]c3ccccc23)cc1-c1cccnc1F,0,
COc1cccc(OC)c1OCCCSc1nc(C)cc(=O)[nH]1,4,
Cc1ccc(CN2CCCCC(NC(=O)Nc3ccccc3F)C2=O)cc1 (stereo not drawn),-1,
